HCV inh – inhibitors of hepatitis C virus infection; 340,000 compounds, 3.4% hits; Potency, µM (titrated, usually from 41.8 µM), for inactives: at the top dose activity change, negative = inhibition, usual class: inhibitors; Huh7.5.1 HCVcc-Cre infection, luciferase reporter, 44 h; AID 651820; further: potency means the concentration at half of the fitted maximal effect
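Reporter virus HCVcc-Cre (~0.5 moi) infects cells exposed to compound; seeding density 1,000 cells/well with 4 h settling beforehand. Luminescence, 15 sec read, taken 44 h post-infection following a 15 min RT substrate incubation.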
Vaccinia Venus – vaccinia inhibition (Venus reporter). Potency, µM (series often up to 36.5 µM), for the others: at the top dose activity change, negative = inhibition, hits mostly inhibitors. Vaccinia virus Venus reporter expression, fluorescence. AID 720580. 330,000 compounds, 0.46% hits; calls by dose curve; tested in A549 cells; further: potency means the concentration at half of the fitted maximal effect; nearly all actives have a fitted effect of over 30% in size
HCMV antiviral – inhibitors of human cytomegalovirus | AID 1259415 | 410,000 compounds, 4.5% hits | HFF cells, HCMV-luciferase reporter, 72 h; hits give low values | activity change, negative = inhibition, % at 57.5 µM; in the data active means activity change below about -60%; inconclusive means no clear call, values can overlap the other calls; inactive means above about -39%
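Screen run at 2 compound doses on HFFs infected with reporter HCMV, MOI 1 PFU/cell. Luciferase activity from cell lysates at 72 h post infection gave inhibition relative to buffer-only and Salinomycin wells.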
Sm TGR inh – inhibitors of Schistosoma mansoni thioredoxin glutathione reductase; purified TGR, DTNB reduction, TNB absorbance 405 nm; Potency, µM (series often up to 114 µM), for the others: at the highest dose activity change, negative = inhibition, hits mostly inhibitors; 360,000 compounds, 3% hits; further: potency means the concentration at half of the fitted maximal effect; nearly all actives have a fitted effect of over 60% in size
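Kinetic colorimetric format: TGR-catalysed, NADPH-driven DTNB reduction monitored via TNB absorbance. Enzyme dispensed at 20 nM; compound exposure 15 min at room temperature before reaction start.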
FMDV antiviral – antivirals against foot and mouth disease virus; AID 1159524; 410,000 compounds, 1.2% hits; FMDV antiviral cell-based qHTS; Potency, µM (titrated, usually from 57.9 µM), for inactives: at the top dose activity change, negative = inhibition, usual class: inhibitors; calls by dose curve; tested in HEK293T cells; further: read-out not given here; potency means the concentration at half of the fitted maximal effect; nearly all actives have a fitted effect of over 45% in size
VACV mCherry inh – inhibitors of vaccinia virus infection (mCherry reporter signal). Potency, µM (titrated, usually from 36.5 µM), without a hit: top-dose activity change, negative = inhibition, hits mostly inhibitors. Vaccinia virus mCherry reporter infection, fluorescence. 310,000 compounds, 0.63% hits; calls by dose curve; tested in A549 cells; further: potency means the concentration at half of the fitted maximal effect; nearly all actives have a fitted effect of over 35% in size
Active calls of the source: *; [ ] = another dose, or the depositor's remark. This is a sample that favours compounds with a hit; in the whole collection about 9.3% have one here. Unless noted, the call rests on the fitted dose curve; in most records, active means well fitted curve in the direction sought with a large enough effect; inconclusive means small, poorly fitted or top-dose-only effect, or another doubt; inactive means no such curve, though single readings can be large; an effect the other way counts as inactive or inconclusive. On the % scale 0 is the no-effect control and ±100 the full control effect.

Screening COc1cc(OC)c(C(=O)N/N=C/c2ccoc2)cc1OC returned HCV inh 5.3%, Vaccinia Venus 4.1%, HCMV antiviral -68.8*, Sm TGR inh 0.0%, FMDV antiviral 2.5% and VACV mCherry inh -0.2%.
For O=C(NCc1ccco1)c1cccc2ccccc12 the results were HCV inh 1.7%, Vaccinia Venus -3.5%, HCMV antiviral -21.4, Sm TGR inh -8.9% and FMDV antiviral -16.8%.
CN(C(=O)CC1C(=O)NCCN1Cc1ccc(F)cc1)C1CCOCC1 (configuration not stated) was read as HCV inh 14.9%, Vaccinia Venus 2.1%, HCMV antiviral 14.5, Sm TGR inh 54.6%, FMDV antiviral -1.1% and VACV mCherry inh inconclusive.
O=S(=O)(c1ccccc1)c1nc(Nc2cccc(O)c2)sc1Cl was read as HCV inh inconclusive, Vaccinia Venus -25.7%, HCMV antiviral -67.1*, Sm TGR inh inconclusive, FMDV antiviral 0.0% and VACV mCherry inh -29.8%.
Screening CCOc1ccc(N2C(=O)CC(Sc3n[nH]c(-c4ccccc4)n3)C2=O)cc1 (configuration not stated) returned HCV inh 14.4%, Vaccinia Venus -8.0%, HCMV antiviral -37.4, Sm TGR inh 0.631µM*, FMDV antiviral 7.8% and VACV mCherry inh inactive.
Screening COc1ccc(N/C=C/c2nc(SC)nnc2C)cc1 returned HCV inh -10.1%, Vaccinia Venus -2.0%, HCMV antiviral -86.2*, Sm TGR inh 5.6%, FMDV antiviral -16.1% and VACV mCherry inh -13.2%.
O=C1NC(c2cccc([N+](=O)[O-])c2)=CCN1c1ccccc1O was read as HCV inh 6.6%, HCMV antiviral -27.5, Sm TGR inh 44.7µM* and FMDV antiviral -3.4%.
For CCOc1ccccc1NC(=O)CSc1nc2ccccc2c2nc(CCn3cncc3C)nn12 the results were Vaccinia Venus inconclusive, HCMV antiviral -64.5*, Sm TGR inh -4.0%, FMDV antiviral -28.4% and VACV mCherry inh -26.1%.
Screening CN1CCN(C(=O)/C(=C/c2ccco2)NC(=O)c2ccccc2)CC1 returned HCV inh 13.6%, Vaccinia Venus 8.7%, HCMV antiviral 13.8, Sm TGR inh 0.2%, FMDV antiviral 3.0% and VACV mCherry inh -11.9%.
CCOc1ccc(S(=O)(=O)N(C(=O)c2ccncc2)c2ccc3oc(C)c(C(=O)OC)c3c2)cc1 was read as Vaccinia Venus -27.4%[7.34 µM], HCMV antiviral -78.7*, Sm TGR inh 1.1%, FMDV antiviral -23.9% and VACV mCherry inh -25.0%[7.34 µM].
`CCc1cccc(Nc2cnn(C34C[C@@H]5C[C@@H](CC(CC(=O)O)(C5)C3)C4)c(=O)c2Cl)c1` gave HCV inh -2.2%, Vaccinia Venus -18.4%, HCMV antiviral -5.0, Sm TGR inh 10.0%, FMDV antiviral 9.3% and VACV mCherry inh inactive.
`CCn1cc(/C=N/NC(=O)c2ccc3c(c2)OCO3)cn1` gave HCV inh -0.7%, Vaccinia Venus 4.1%, HCMV antiviral -35.6, Sm TGR inh -1.7%, FMDV antiviral 12.9% and VACV mCherry inh -4.4%.
Screening CCN(CCN(C)C)C(=O)Cn1ncc2c([nH]c3ccc(C)cc32)c1=O returned Vaccinia Venus 2.1%, HCMV antiviral -12.4, Sm TGR inh -2.5%, FMDV antiviral -16.0% and VACV mCherry inh -13.2%.
Screening CC(C)(C)NC(=O)N1c2ccccc2Sc2ccccc21 returned HCV inh -2.7%, HCMV antiviral -60.4*, Sm TGR inh -3.8% and FMDV antiviral -32.8%.
`CCC(Cc1ccccc1)NC(=O)/C=C/c1ccco1` (configuration not stated) gave HCV inh 2.5%, Vaccinia Venus -13.5%, HCMV antiviral -20.2, Sm TGR inh 10µM*, FMDV antiviral -3.5% and VACV mCherry inh -3.1%.
COc1ccc(OCCNC(=O)c2cccc(Oc3ccc(C(F)(F)F)cc3[N+](=O)[O-])c2)cc1 was read as HCV inh inconclusive, Vaccinia Venus -26.3%, HCMV antiviral -66.1*, Sm TGR inh -8.6%, FMDV antiviral inconclusive and VACV mCherry inh -12.1%.
O=C(NCC(c1ccco1)N1CCN(c2ccccc2)CC1)c1ccco1 (configuration not stated) was read as HCV inh -2.8%, Vaccinia Venus -5.9%, Sm TGR inh 1.6%, FMDV antiviral 3.0% and VACV mCherry inh inactive.
`COc1cc(/C=C/[N+](=O)[O-])ccc1OC(=O)c1cc2ccccc2oc1=O` gave HCV inh 7.5%, Vaccinia Venus -15.8%, HCMV antiviral -72.3*, Sm TGR inh inconclusive, FMDV antiviral -12.6% and VACV mCherry inh -3.6%.
For O=C(NCc1ccc(F)cc1F)Nc1cnccc1C(F)(F)F the results were HCV inh -5.4%, HCMV antiviral -67.9*, Sm TGR inh -0.9% and FMDV antiviral -12.3%.
For Cc1cccc(C(=O)Nc2ccc3nc(SCCOc4ccccc4)sc3c2)c1 the results were Vaccinia Venus -14.7%, HCMV antiviral -11.4, Sm TGR inh -4.8%, FMDV antiviral -20.8% and VACV mCherry inh -15.2%.
NC(=S)N=Nc1c(O)n(CCCl)c2ccc(Br)cc12 was read as HCV inh inconclusive, Vaccinia Venus inconclusive, HCMV antiviral -23.2, Sm TGR inh 7.6%, FMDV antiviral -17.5% and VACV mCherry inh inconclusive.
`CC1(C)Cc2c(C#N)c(N3CCN(C(=O)c4ccco4)CC3)nc(Cc3ccccc3)c2CO1` gave HCV inh -15.4%, Vaccinia Venus -13.1%, HCMV antiviral -36.2, Sm TGR inh 0.0%, FMDV antiviral 39.8µM* and VACV mCherry inh inactive.
For Cc1ccc(C(=O)NCc2ccccn2)o1 the results were HCV inh 11.5%, Vaccinia Venus 6.0%, HCMV antiviral inconclusive, Sm TGR inh 4.0%, FMDV antiviral -16.8% and VACV mCherry inh inactive.
Screening COc1ccc(S(=O)(=O)NC(C)C(=O)NC2CC2)cc1C (configuration not stated) returned HCV inh 8.7%, HCMV antiviral 32.9, Sm TGR inh -34.3% and FMDV antiviral -16.4%.
Screening CCCN1C(=O)C(=O)c2cc(C)ccc21 returned HCV inh -5.8%, Vaccinia Venus -3.0%, HCMV antiviral -38.9, FMDV antiviral 19.2% and VACV mCherry inh inactive.
For Cc1cc(C)n(C2CC(=O)N(c3cccc(Cl)c3)C2=O)n1 (configuration not stated) the results were HCV inh 18.9%, Vaccinia Venus -2.5%, HCMV antiviral 2.8, Sm TGR inh 25.1µM*, FMDV antiviral -12.4% and VACV mCherry inh inactive.
Screening CC(C)c1ccc(OCC(=O)NNC(=S)NC(=O)C2CC2)cc1 returned HCV inh -25.7%, Vaccinia Venus inconclusive, HCMV antiviral -98.1*, Sm TGR inh 0.0%, FMDV antiviral 0.0% and VACV mCherry inh -16.9%.
`CC(Sc1nnnn1C)C(=O)Nc1ccccc1-c1ccccc1` (configuration not stated) gave HCV inh 5.3%, Vaccinia Venus -17.9%, HCMV antiviral inconclusive, Sm TGR inh -17.9% and VACV mCherry inh -18.6%.
Screening CCCCOc1ccc(C(=O)NCC(=O)NCCOc2ccccc2OC)cc1 returned HCV inh 12.6µM*, HCMV antiviral -0.7, Sm TGR inh 4.9% and FMDV antiviral -11.8%.
Screening CCC1CCCCN1CC(=O)N1CCCc2c1c(=O)oc1ccc(OCc3ccccc3)cc21 (configuration not stated) returned Vaccinia Venus -28.2%, HCMV antiviral 2.5, Sm TGR inh -2.8%, FMDV antiviral -18.3% and VACV mCherry inh -29.8%.
